Data on 36 compounds can be found in PubChem BioAssay AID651899 (Broad Institute, 2012).

The assay in a line: HEK293 cell viability loss – plate reader, cherry-pick, cytotoxicity control, dose response (AID 651899).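 Further: cells exposed to compound for 48 hours.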

Potency and affinity values are given separately. Activity calls are given as the source filed them. Where a call stands in place of a potency, no number is given. How the calls were made is not given here.

With `Cc1cc(C)n2nc(C(=O)Nc3cccnc3)nc2n1`, the call was inactive.

With `COc1cccc(-c2ccc3c(c2)[C@H]2[C@H](CCN2C(=O)C2CCC2)[C@@H](CO)N3)c1`, the call was inactive.

`COc1ccc(CCN(C)c2ccc(C(N)=O)cc2[N+](=O)[O-])cc1OC`: the compound was called inactive.

`CN(C(=O)CSc1nc2ccccc2c(=O)n1-c1ccccc1Cl)C1CCS(=O)(=O)C1` (stereo unspecified): the call was inactive.

`COc1cc(C(=O)N2Cc3cc4ccccc4nc3C2C)cc(OC)c1OC` (stereo unspecified): the compound was classed as inactive.

Take `CCc1nn(CCCC(=O)N(C)Cc2ccccc2)c(=O)c2cc3occc3n12`: the outcome was inactive.

Turning to `CN1c2ccc(-c3cccc(F)c3)cc2[C@H]2[C@H](CCN2C(=O)c2ccc3c(c2)OCO3)[C@H]1CO`, the compound was classed as inactive.

Regarding `COc1cc(-c2n[nH]c(=S)n2Cc2ccccc2)cc(OC)c1OC`, the outcome was inactive.

Turning to `O=C(Nc1ccc(F)cc1)NC1CCN(Cc2nnnn2Cc2ccco2)CC1`, the call was inactive.

`CC(Oc1ccc2c(-c3ccccc3)cc(=O)oc2c1)C(=O)NCc1ccccn1` (stereo unspecified): the result was inactive.

Take `CCNC(=O)[C@@H]1[C@@H](CO)[C@@H]2Cn3c(ccc(-c4cccnc4)c3=O)[C@@H]2N1Cc1ccc2c(c1)OCO2`: the result was inactive.

Regarding `COc1ccccc1S(=O)(=O)N1CC[C@@H]2[C@H](CO)Nc3ccc(-c4cccc(C#N)c4)cc3[C@@H]21`, the call was inactive.

Turning to `CC1CCCN(c2ccc(C(=O)Nc3cccnc3)cc2[N+](=O)[O-])C1` (stereo unspecified), the call was inactive.

Consider `COc1ccccc1-c1cc(C(F)(F)F)nc(S(=O)(=O)CCCC(=O)O)n1`, for which the result was inactive.

Take `C=CCn1c(SCc2c(C(=O)OC)sc(N)c2C(=O)OC)nnc1-c1ccc(Cl)cc1`: the call was inactive.

Turning to `O=C(CSc1n[nH]c(-c2cccnc2)n1)Nc1ccnc2ccccc12`, the compound was called inactive.

As to `CC(=O)c1ccc(C(=O)N2CCCC(Nc3ccccc3)C2)s1` (stereo unspecified), the call was inactive.

Turning to `CC(=O)N1CC[C@@H]2[C@@H](CO)N(C)c3ccc(-c4cccc(F)c4)cc3[C@@H]21`, the result was inactive.

For the compound `Cc1nc2sc(C(c3ccc(Cl)cc3)N3CCN(c4ccccc4F)CC3)c(O)n2n1` (stereo unspecified), the call was inactive.

Regarding `CC(C)(C)c1cc(C(=O)Nc2cccnc2)cc(C(=O)Nc2cccnc2)c1`, the result was inactive.

In the case of `O=C(N[C@H]1CC[C@@H](CCn2cc(-c3cccnc3)nn2)O[C@@H]1CO)c1ccccc1F`, the call was inactive.

On to `C/C=C(/C)C(=O)OC(C)(C)[C@@H]1Cc2c(ccc3ccc(=O)oc23)O1`, for which the result was inactive.

In the case of `O=C(c1ccccc1F)N1CC[C@@H]2[C@H]1c1cc(Br)ccc1N[C@@H]2CO`, the compound was classed as inactive.

For `N#Cc1ccc(-c2ccc3c(c2)[C@@H]2[C@@H](CCN2C(=O)c2ccc(F)cc2)[C@@H](CO)N3)cc1`, the compound was called inactive.

`O=C1CCCc2c1cc(C(=O)NCc1ccco1)c(=O)n2-c1ccc(Cl)cc1`: the outcome was inactive.

For the compound `Cc1c(OC(C)C(=O)NCC2CCC(C(=O)O)CC2)ccc2c1oc(=O)c1ccccc12` (stereo unspecified), the compound was classed as inactive.

As for `Cc1nc2c(C(=O)N3CCN(c4ccccn4)CC3)cnn2c(C)c1Cc1cccc(Cl)c1`, the compound was classed as inactive.

On to `Cc1cc2c(c(=O)n1Cc1cccnc1)C(c1cccs1)C(C#N)=C(N)O2` (stereo unspecified), for which the call was inactive.

Regarding `COC(=O)c1c(C(=O)OC)c(-c2ccc(F)cc2)n2c1CS(=O)C2` (stereo unspecified), the compound was called inactive.

In the case of `COc1ccc(NC2CCCN(C(=O)c3ccc(C(C)=O)s3)C2)cc1` (stereo unspecified), the compound was called inactive.

As for `CC1(C)CC(=O)C=C(c2ccc3ncccc3c2)C1`, the compound was called inactive.

As to `CC(=O)c1ccc(NC(=O)CN2CCN(c3ccccc3)CC2)cc1`, the compound was classed as inactive.

For the compound `CN(C)C(=O)C[C@@H]1C[C@@H]2c3cc(NC(=O)c4cccnc4)ccc3O[C@@H]2[C@@H](CO)O1`, the compound was classed as inactive.

In the case of `C[C@@H]1CN([C@H](C)CO)C(=O)c2cc(C#Cc3cccnc3)cnc2O[C@H]1CN(C)S(C)(=O)=O`, the outcome was inactive.

Regarding `Cc1cccc(-n2c(SCC(=O)N(C)C3CCS(=O)(=O)C3)nc3ccccc3c2=O)c1C` (stereo unspecified), the call was inactive.

As to `O=C(C[C@H]1C[C@@H]2c3cc(NC(=O)c4cccnc4)ccc3O[C@@H]2[C@@H](CO)O1)NCC(F)(F)F`, the call was inactive.
